Test results: PubChem BioAssay (EPA / NIEHS)
Results filed as inconclusive are left out. Some structures have more than one record in an assay (separate samples or runs), and their calls can disagree. Activity calls are given as the source filed them. Rule for the calls, unless noted: active = hit-call score of the fitted dose curve at least 0.9, where 1 is the maximum; inactive = score below 0.9.

What was measured:
[1] = read-out: Nuclear factor erythroid 2-related factor 2 (Homo sapiens) (UniProt Q16236); test: LTEA_HepaRG_NFE2L2: Life Technologies and Expression Analysis (LTEA) Assay for Nuclear factor erythroid 2-related factor 2 (NFE2L2) Transcription Factor using HepaRG (AID 2283527); settings: mRNA level, 48 h; actives raise or lower the signal
Procedure, shortened: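 NFE2L2 transcript level was read by qRT-PCR (housekeeping ACTB/GAPDH/POLR2A normalisation) after 48 h chemical treatment of HepaRG in serum-free induction medium. Duplicate 8-point half-log curves, top 100 uM, 0.5% DMSO vehicle; up- or down-regulation fitted against vehicle.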

[2] = read-out: Signal transducer and activator of transcription 3 (Homo sapiens) (UniProt P40763); test: LTEA_HepaRG_STAT3: Life Technologies and Expression Analysis (LTEA) Assay for Signal transducer and activator of transcription (STAT3) using HepaRG (AID 2283529); settings: mRNA level, 48 h; actives raise or lower the signal
Procedure, shortened: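 STAT3 transcript quantified by qRT-PCR against three housekeeping genes (ACTB, GAPDH, POLR2A), fitted both directions relative to DMSO. HepaRG cultures exposed 48 h to eight half-log concentrations, top 100 uM, 0.5% DMSO, serum-free induction medium.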

[3] = read-out: solute carrier (SLCO1B1), SLCO1B1 (gene 10599); test: LTEA_HepaRG_SLCO1B1: Life Technologies and Expression Analysis (LTEA) Assay for solute carrier (SLCO1B1) using HepaRG (AID 2283530); settings: mRNA level, 48 h; actives raise or lower the signal
Procedure, shortened: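 Gain or loss of SLCO1B1 mRNA is fitted against the 0.5% DMSO vehicle in human HepaRG liver cells treated 48 h at up to 100 uM in half-log steps. Expression comes from qRT-PCR normalized to endogenous controls.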

[4] = read-out: sulfotransferase 2A1 (SULT2A1), SULT2A1 (gene 6822); test: LTEA_HepaRG_SULT2A1: Life Technologies and Expression Analysis (LTEA) Assay for sulfotransferase 2A1 (SULT2A1) using HepaRG (AID 2283531); settings: mRNA level, 48 h; actives raise or lower the signal
Procedure, shortened: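 Cells were plated and cultured 48 h, switched to serum-free induction medium, then dosed in duplicate for 48 h (8 concentrations, max 100 uM). RNA was isolated and SULT2A1 expression measured by qRT-PCR; gain or loss of signal fitted relative to DMSO.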

[5] = read-out: Transforming Growth Factor (TGFA), TGFA (gene 7039); test: LTEA_HepaRG_TGFA: Life Technologies and Expression Analysis (LTEA) Assay for Transforming Growth Factor (TGFA) using HepaRG (AID 2283532); settings: mRNA level, 48 h; actives raise or lower the signal
Procedure, shortened: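 TGFA transcript quantified by qRT-PCR (Fluidigm arrays) against three housekeeping genes, after 48 hours chemical treatment of HepaRG cells. Top concentration 100 uM with half-log dilutions, 8 points, duplicates, 0.5% DMSO.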

[6] = read-out: TIMP1, TIMP1 (gene 7076); test: LTEA_HepaRG_TIMP1: Life Technologies and Expression Analysis (LTEA) Assay for TIMP1 using HepaRG (AID 2283534); settings: mRNA level, 48 h; actives raise or lower the signal;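 note: TaqMan qRT-PCR signal normalized to ACTB GAPDH and POLR2A housekeeping genes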
Procedure, shortened: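 We dosed human liver HepaRG cultures for 48 hours with up to 100 uM test chemical and measured TIMP1 expression by qRT-PCR. Activity in either direction is fitted relative to the 0.5% DMSO vehicle.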

[7] = read-out: Tumor necrosis factor receptor 1 (TNFRSF1A), TNFRSF1A (gene 7132); test: LTEA_HepaRG_TNFRSF1A: Life Technologies and Expression Analysis (LTEA) Assay for Tumor necrosis factor receptor 1 (TNFRSF1A) using HepaRG (AID 2283535); settings: mRNA level, 48 h; actives raise or lower the signal
Procedure, shortened: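 Expression of TNFRSF1A in human HepaRG liver cells was measured by qRT-PCR 48 h after chemical dosing (maximum 100 uM). Bidirectional curve fitting used 0.5% DMSO as baseline.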

[8] = read-out: Thyroid Hormone Responsive (THRSP), THRSP (gene 7069); test: LTEA_HepaRG_THRSP: Life Technologies and Expression Analysis (LTEA) Assay for Thyroid Hormone Responsive (THRSP) using HepaRG (AID 2283536); settings: mRNA level, 48 h; actives raise or lower the signal
Procedure, shortened: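 THRSP transcript quantified by Fluidigm qRT-PCR against three housekeeping genes after 48 h chemical exposure of HepaRG cells in serum-free induction medium; eight-point half-log series, top 100 uM, 0.5% DMSO vehicle, duplicate wells.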

[9] = read-out: Cellular tumor antigen p53 (Homo sapiens) (UniProt P04637); test: LTEA_HepaRG_TP53: Life Technologies and Expression Analysis (LTEA) Assay for Tumor Protein P53 (TP53) using HepaRG (AID 2283537); settings: mRNA level, 48 h; actives raise or lower the signal
Procedure, shortened: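 HepaRG, 48 h exposure, top 100 uM, half-log 8-point, 0.5% DMSO vehicle, duplicates. Read: TP53 mRNA by TaqMan qRT-PCR, normalised to ACTB/GAPDH/POLR2A; bidirectional fit vs DMSO.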

[10] = read-out: UDP glucuronosyltransferase (UGT1A1), UGT1A1 (gene 54658); test: LTEA_HepaRG_UGT1A1: Life Technologies and Expression Analysis (LTEA) Assay for UDP glucuronosyltransferase (UGT1A1) using HepaRG (AID 2283538); settings: mRNA level, 48 h; actives raise or lower the signal
Procedure, shortened: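 UGT1A1 transcript level, measured by qRT-PCR with three housekeeping genes for normalization, after 48 h treatment of human HepaRG cells (0.5% DMSO, duplicates, up to 100 uM, half-log steps, 8 points). Curves fit both directions against DMSO baseline.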

[11] = read-out: UDP glucuronosyltransferase (UGT1A6), UGT1A6 (gene 54578); test: LTEA_HepaRG_UGT1A6: Life Technologies and Expression Analysis (LTEA) Assay for UDP glucuronosyltransferase (UGT1A6) using HepaRG (AID 2283539); settings: mRNA level, 48 h; actives raise or lower the signal
Procedure, shortened: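 Endpoint is UGT1A6 transcript induction or loss in a human liver cell line, quantified by TaqMan qRT-PCR 48 h after dosing. Concentrations ran from 100 uM downward in half-log steps in 0.5% DMSO; activity was fitted in both directions versus vehicle.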

[12] = LTEA_HepaRG_LDH_cytotoxicity: Cytotoxicity Assessment in the Life Technologies and Expression Analysis (LTEA) Assay (AID 2283563; active = hit-call score of the fitted dose curve at least 0.9, where 1 is the maximum)
Procedure, shortened: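 Human HepaRG hepatic cells are treated with test chemicals for 48 h at up to 100 uM in 0.5% DMSO. Cytotoxicity is scored from medium LDH against the vehicle control.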

[13] = TOX21_p53_BLA_p2_viability: Viability Assessment in the Tox21 HCT-116 p53 Agonism Beta-lactamase Assay, Phase 2 (AID 2283591; active = hit-call score of the fitted dose curve at least 0.9, where 1 is the maximum;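 note: compound exposure lasted 16 h at 37 °C; actives lower the ATP signal meaning cytotoxicity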)
Procedure, shortened: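 Cytotoxicity readout: CellTiter-Glo ATP luminescence, 30 min at room temperature, after the beta-lactamase read. Cells were HCT116 exposed 16 h at 37C to compounds pin-transferred at 217-fold dilution from DMSO stocks.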

[14] = target: Cellular tumor antigen p53 (Homo sapiens) (UniProt P04637); test: TOX21_p53_BLA_p2_ratio: Tox21 HCT-116 p53 Agonism Beta-lactamase Assay, Ratio, Phase 2 (AID 2283592; active = hit-call score of the fitted dose curve at least 0.9, where 1 is the maximum)
Procedure, shortened: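 Cleaved-to-uncleaved substrate ratio (460 vs 530 nm) measured in HCT116 cells with an inducible beta-lactamase reporter linked to p53 activity. Compounds incubated 16 h at 37C before 2 h room-temperature CCF4-AM loading.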

[15] = TOX21_p53_BLA_p3_viability: Viability Assessment in the Tox21 HCT-116 p53 Agonism Beta-lactamase Assay, Phase 3 (AID 2283593; active = hit-call score of the fitted dose curve at least 0.9, where 1 is the maximum;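 note: cells exposed to compound for 16 h before reading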)
Procedure, shortened: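 Cellular ATP was quantified by CellTiter-Glo luminescence, read after 30 min at room temperature. Beforehand, HCT116 cells (4000/well) received compound 5 h post-seeding, 217-fold diluted from DMSO, then incubated 16 h at 37C.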

[16] = target: Cellular tumor antigen p53 (Homo sapiens) (UniProt P04637); test: TOX21_p53_BLA_p3_ratio: Tox21 HCT-116 p53 Agonism Beta-lactamase Assay, Ratio, Phase 3 (AID 2283596; active = hit-call score of the fitted dose curve at least 0.9, where 1 is the maximum)
Procedure, shortened: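 Cells were seeded at 4000/well, rested 5 h at 37C, then dosed with DMSO compound solutions (217-fold dilution) for 16 h. CCF4-AM substrate was loaded for 2 h at room temperature, and the 460/530 nm emission ratio was fitted for gain of signal versus DMSO.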

[17] = read-out: X-box binding protein 1 (XBP1), XBP1 (gene 7494); test: LTEA_HepaRG_XBP1: Life Technologies and Expression Analysis (LTEA) Assay for X-box binding protein 1 (XBP1) using HepaRG (AID 2283540); settings: mRNA level, 48 h; actives raise or lower the signal
Procedure, shortened: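 Human HepaRG monolayers receive test chemical for 48 h across an eight-point half-log series starting at 100 uM. XBP1 mRNA gain or loss is scored against DMSO by qRT-PCR.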

[18] = read-out: Transforming Growth Factor (TGFB1), TGFB1 (gene 7040); test: LTEA_HepaRG_TGFB1: Life Technologies and Expression Analysis (LTEA) Assay for Transforming Growth Factor (TGFB1) Transporter using HepaRG (AID 2283533); settings: mRNA level, 48 h; actives raise or lower the signal
Procedure, shortened: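 Expression change of TGFB1 in human HepaRG cells is measured after a 48 h chemical exposure, up to 100 uM in 0.5% DMSO vehicle. Curves are fitted in both directions relative to the DMSO baseline.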

Measured: AC50

Cellular tumor antigen p53 (Homo sapiens), sequence (P04637 whole entry, looked up): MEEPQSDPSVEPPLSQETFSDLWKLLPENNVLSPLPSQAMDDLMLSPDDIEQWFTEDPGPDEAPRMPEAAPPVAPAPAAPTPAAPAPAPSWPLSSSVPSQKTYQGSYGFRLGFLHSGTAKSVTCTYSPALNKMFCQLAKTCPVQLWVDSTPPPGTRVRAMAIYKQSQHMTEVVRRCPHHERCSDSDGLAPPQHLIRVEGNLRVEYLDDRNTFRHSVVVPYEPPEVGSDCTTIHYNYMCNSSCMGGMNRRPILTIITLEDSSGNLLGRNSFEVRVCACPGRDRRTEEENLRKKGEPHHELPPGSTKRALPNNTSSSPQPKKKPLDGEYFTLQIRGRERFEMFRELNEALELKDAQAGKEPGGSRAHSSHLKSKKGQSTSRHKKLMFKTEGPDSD
Nuclear factor erythroid 2-related factor 2 (Homo sapiens), sequence (Q16236 whole entry, looked up): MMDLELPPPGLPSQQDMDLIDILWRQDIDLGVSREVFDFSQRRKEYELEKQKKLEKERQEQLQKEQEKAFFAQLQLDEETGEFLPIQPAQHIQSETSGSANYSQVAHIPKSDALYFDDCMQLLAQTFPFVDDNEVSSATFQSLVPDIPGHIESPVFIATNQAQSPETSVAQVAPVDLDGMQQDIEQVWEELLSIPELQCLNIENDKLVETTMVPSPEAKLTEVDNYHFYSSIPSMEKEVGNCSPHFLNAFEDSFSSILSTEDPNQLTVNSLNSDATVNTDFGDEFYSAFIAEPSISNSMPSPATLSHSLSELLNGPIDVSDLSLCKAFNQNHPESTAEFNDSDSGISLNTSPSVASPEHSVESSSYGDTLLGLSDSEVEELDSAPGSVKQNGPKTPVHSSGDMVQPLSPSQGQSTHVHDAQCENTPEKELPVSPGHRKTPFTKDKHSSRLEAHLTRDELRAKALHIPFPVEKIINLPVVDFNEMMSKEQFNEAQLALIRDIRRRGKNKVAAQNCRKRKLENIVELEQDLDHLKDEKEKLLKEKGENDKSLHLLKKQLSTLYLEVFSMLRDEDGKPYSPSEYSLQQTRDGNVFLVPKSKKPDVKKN
Signal transducer and activator of transcription 3 (Homo sapiens), sequence (P40763 whole entry, looked up): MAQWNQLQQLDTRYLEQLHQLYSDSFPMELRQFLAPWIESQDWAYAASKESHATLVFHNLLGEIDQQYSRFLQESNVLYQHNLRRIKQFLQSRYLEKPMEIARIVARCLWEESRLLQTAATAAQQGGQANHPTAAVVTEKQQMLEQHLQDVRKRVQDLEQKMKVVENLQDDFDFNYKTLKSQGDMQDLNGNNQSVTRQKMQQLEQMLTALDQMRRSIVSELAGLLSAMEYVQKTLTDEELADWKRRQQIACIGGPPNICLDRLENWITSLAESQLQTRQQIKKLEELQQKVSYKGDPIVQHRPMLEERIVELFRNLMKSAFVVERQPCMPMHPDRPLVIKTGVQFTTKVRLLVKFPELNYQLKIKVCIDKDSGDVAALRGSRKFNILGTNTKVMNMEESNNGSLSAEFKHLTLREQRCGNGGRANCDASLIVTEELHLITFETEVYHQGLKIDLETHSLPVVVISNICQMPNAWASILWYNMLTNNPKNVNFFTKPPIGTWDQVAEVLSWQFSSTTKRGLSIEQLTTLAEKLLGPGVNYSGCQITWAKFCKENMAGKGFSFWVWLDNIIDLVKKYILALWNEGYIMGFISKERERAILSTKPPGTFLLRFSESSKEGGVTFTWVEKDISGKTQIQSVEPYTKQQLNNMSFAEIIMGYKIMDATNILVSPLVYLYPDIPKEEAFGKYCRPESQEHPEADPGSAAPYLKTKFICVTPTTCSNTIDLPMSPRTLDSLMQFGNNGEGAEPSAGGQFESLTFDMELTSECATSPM

CC(C)N(C(=O)SCC(Cl)=C(Cl)Cl)C(C)C
inactive: [1] | [2] | [3] | [4] | [5] | [6] | [7] | [8] | [9] | [10] | [11] | [12] | [13] | [14] | [15] | [16]

CNC(=O)ON=C(C)SC
inactive: [1] | [2] | [3] | [4] | [5] | [6] | [7] | [8] | [9] | [10] | [11] | [12]

CCOP(=S)(OCC)OC(Cl)C(Cl)(Cl)Cl (stereo not drawn)
active: [10] 30.7 µM
inactive: [1] | [2] | [3] | [4] | [5] | [6] | [7] | [8] | [9] | [11] | [17] | [14] | [15] | [16]

CC(C)=CC1C(C(=O)OCN2C(=O)C3=C(CCCC3)C2=O)C1(C)C (stereo not drawn)
inactive: [1] | [2] | [3] | [4] | [5] | [18] | [6] | [7] | [8] | [9] | [10] | [11] | [13] | [14] | [15] | [16]

CCOC(=O)COc1cc(-c2nn(C)c(OC(F)F)c2Cl)c(F)cc1Cl
inactive: [1] | [2] | [3] | [4] | [5] | [18] | [6] | [7] | [8] | [9] | [11] | [12] | [13] | [15] | [16]
active: [10] 50 µM

CCOP(=S)(OCC)Oc1ccc([N+](=O)[O-])cc1
inactive: [1] | [2] | [3] | [4] | [5] | [18] | [6] | [7] | [8] | [9] | [11] | [13] | [14] | [15] | [16]
active: [10] 10.6 µM | [14] 89.3 µM

CSc1nnc(C(C)(C)C)c(=O)n1N
inactive: [1] | [2] | [3] | [4] | [5] | [6] | [7] | [8] | [9] | [11] | [14] | [15] | [16]
active: [10] 9.92 µM

CN(C)NC(=O)CCC(=O)O
inactive: [1] | [2] | [3] | [4] | [5] | [18] | [6] | [7] | [8] | [9] | [10] | [11] | [12] | [13] | [14] | [15] | [16]

FC(F)C(F)(F)OCC(Cn1cncn1)c1ccc(Cl)cc1Cl (stereo not drawn)
active: [1] 73.7 µM | [3] 70.4 µM | [4] 53.8 µM | [5] 62.2 µM | [7] 49.8 µM | [8] 3.87 µM | [9] 31.5 µM | [10] 38.1 µM | [11] 76.8 µM
inactive: [6] | [13] | [14] | [15] | [16]

CC1(C(=O)Nc2ccc(O)c(Cl)c2Cl)CCCCC1
inactive: [1] | [2] | [3] | [4] | [5] | [18] | [6] | [8] | [9] | [10] | [11] | [17] | [13] | [14] | [15] | [16]
